A number with no mark means an inactive call. Records with an inconclusive call do not appear. The source made the active and inactive calls. Unless noted, calls come from the whole dose curve; as a rule, active = well fitted curve in the direction sought with a large enough effect in the repeat runs; inconclusive = weak or mixed curves; inactive = no such curve, though single readings can be large; an effect the other way counts as inactive or inconclusive.

Experiment [1] is described as follows: qHTS assay for small molecule agonists of the p53 signaling pathway (AID 651631; calls by dose curve; note: nearly all actives have a fitted effect of over 15% in size; note: potency is the fitted concentration of half-maximal effect). In a few lines:
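HCT-116 cells carrying a stable p53 response element–beta-lactamase reporter were plated, rested 5 h at 37 °C, then exposed to compound in DMSO for 16 h at 37 °C; reporter activity was read as FRET substrate fluorescence after 2 h at room temperature.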
On the technique in general: Quantitative high-throughput screening tests each substance at several concentrations.

Experiment [2] is described as follows: qHTS assay for small molecules that induce genotoxicity in human embryonic kidney cells expressing luciferase-tagged ATAD5 (AID 651632). Note: nearly all actives have a fitted effect of over 15% in size. In a few lines: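 ATAD5-luc HEK293T, 2,000 cells/well; cpd or DMSO pin-transferred; 16 hr, 37C/5% CO2; Amplite 30 min RT; luminescence.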
Experiment [3] is described as follows: qHTS assay for small molecule agonists of the p53 signaling pathway - cell viability (AID 651633; calls by dose curve; note: nearly all actives have a fitted effect of over 30% in size). In a few lines: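 Viability counter-read: CellTiter-Glo luminescence (30 min, room temperature) in the same p53RE-bla plates. These plates had been exposed to compounds for 16 h at 37 C.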
The nature of experiment [4]: qHTS assay for small molecules that induce genotoxicity in human embryonic kidney cells expressing luciferase-tagged ATAD5 - cell viability (AID 651634; calls by dose curve; note: nearly all actives have a fitted effect of over 25% in size). In a few lines:
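Fluorescence from CellTiter-Fluor, reporting protease activity within live cells, served as the viability read-out. HEK293T cells carrying luciferase-tagged ATAD5 had been treated with compound for 15.5 hr at 37C.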

Experiment [5] in a line: qHTS assay for small molecule disruptors of the mitochondrial membrane potential - cell viability (AID 720634; calls by dose curve;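 note: human HepG2 liver cancer cells; nearly all actives have a fitted effect of over 20% in size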). The method, boiled down:
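Cells: HepG2, 2,000/well, attached overnight. Compound 1 hr, 37 C/5% CO2. +m-MPI dye, +CellTiter-Glo 30 min RT. Readout: luminescence (ATP).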

The nature of experiment [6]: qHTS assay for small molecule disruptors of the mitochondrial membrane potential (AID 720635). Note: potency is the fitted concentration of half-maximal effect. In a few lines:
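Mitochondrial membrane potential tracked with Mito-MPS dye, red aggregates (ex 540/em 590 nm) against green monomers (ex 490/em 535 nm). Compound treatment 1 hr at 37C, dye 30 min in HepG2.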

Experiment [7] in a line: qHTS assay to test for compound auto fluorescence at 535 nm (green) in HepG2 cells (AID 720675).
Experiment [8] is described as follows: qHTS assay to test for compound auto fluorescence at 460 nm (blue) in HEK293 cells (AID 720678). In a few lines:
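Cells were seeded and left to adhere for 4-5 hr at 37C. Compounds were then pin-transferred. After an overnight incubation at 37C under 5% CO2, intrinsic fluorescence at 405/460 nm was measured and referenced to triamterene.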

The nature of experiment [9]: qHTS assay to test for compound auto fluorescence at 590 nm (red) in HEK293 cells (AID 720679). In a few lines:
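Each well held 2,000 HEK293 cells in medium containing 10% dialyzed FBS. Following 4-5 hr attachment at 37C, 23 nL test compound or DMSO was added; plates sat overnight, and red fluorescence (540/590nm) was recorded.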

A short description of experiment [10]: qHTS assay to test for compound auto fluorescence at 535 nm (green) in HEK293 cells (AID 720680).
Experiment [11] is described as follows: qHTS assay to test for compound auto fluorescence at 460 nm (blue) in HEK293 cell free culture (AID 720681). In a few lines: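 Blue fluorescence (Ex 405/Em 460 nm, triamterene-equivalent) was read immediately after pin transfer of compound or DMSO into medium (DMEM, 10% FBS) without cells.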
The nature of experiment [12]: qHTS assay to test for compound auto fluorescence at 535 nm (green) in HEK293 cell free culture (AID 720682). In a few lines:
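Read-out: 485/535 nm fluorescence intensity, calibrated against fluorescein. Medium only (DMEM + 10% FBS, no cells); test compound or DMSO vehicle added by pintool before plate reading.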

The nature of experiment [13]: qHTS assay to test for compound auto fluorescence at 590 nm (red) in HepG2 cell free culture (AID 720684). In a few lines:
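Plate contents were MEM with 10% FBS plus test compound or DMSO, no cells. Fluorescence was recorded with 540 nm excitation and 590 nm emission.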

Experiment [14] in a line: qHTS assay to test for compound auto fluorescence at 460 nm (blue) in HepG2 cell free culture (AID 720685). In a few lines:
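Compound (23 nL) or DMSO pinned into cell-free MEM with 10% FBS; blue fluorescence read at 405/460 nm excitation/emission, expressed as auto-fluorescence equivalency to triamterene.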

Experiment [15] is described as follows: qHTS assay to test for compound auto fluorescence at 535 nm (green) in HepG2 cell free culture (AID 720686).
Experiment [16] in a line: qHTS assay to test for compound auto fluorescence at 460 nm (blue) in HepG2 cells (AID 720687). The method, boiled down:
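Blue-channel autofluorescence (Ex/Em 405/460 nm, triamterene-equivalent) was measured after 1 hr compound exposure at 37 C, 5% CO2. Cells were HepG2, plated overnight at 37 C in MEM plus 10% FBS.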

Experiment [17] has as its target Glucocorticoid receptor (Homo sapiens) (UniProt P04150). As to the kind of experiment: qHTS assay to identify small molecule agonists of the glucocorticoid receptor (GR) signaling pathway (AID 720691; active = well fitted activation curve with a large enough effect in the signal ratio in the repeat runs, not every such curve was filed as active; the % refers to the signal ratio; note: potency is the fitted concentration of half-maximal effect). The following applies: GR-bla HeLa, beta-lactamase reporter ratio, 18 h; activation: at 62.4 µM (top of the series) unless noted. The method, boiled down:
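Fluorescence intensity from LiveBLAzer B/G FRET substrate (2 h, room temperature) reports beta-lactamase expression driven by the glucocorticoid response element in GR-bla HeLa cells after 18 h compound exposure at 37 C.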

The nature of experiment [18]: qHTS assay to test for compound auto fluorescence at 590 nm (red) in HepG2 cells (AID 720674). The method, boiled down: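 We screened compounds on adherent HepG2 cells, incubating them for an hour at 37 C in 5% CO2 before reading emission at 590 nm under 540 nm excitation; values reflect equivalence to Rose Bengal sodium fluorescence.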
Experiment [19] can be described thus: qHTS assay to test for compound auto fluorescence at 590 nm (red) in HEK293 cell free culture (AID 720683). The method, boiled down: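 Red-channel autofluorescence of compounds in culture medium (DMEM, 10% FBS), no cells, measured at 540/590 nm. Rose Bengal sodium is the reference fluorophore for equivalence.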
The target in experiment [20] is Glucocorticoid receptor (Homo sapiens) (UniProt P04150). As to the kind of experiment: qHTS assay to identify small molecule antagonists of the glucocorticoid receptor (GR) signaling pathway (AID 720692; active = well fitted inhibition curve with a large enough effect in the signal ratio in the repeat runs, not every such curve was filed as active; the % refers to the signal ratio). In a few lines: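 HeLa GR-bla cells; cmpd + dex 5 nM final, 18 h 37 C; LiveBLAzer B/G FRET substrate 2 h RT; fluorescence intensity read. Antagonist mode, qHTS.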
Glucocorticoid receptor (Homo sapiens), sequence (P04150 whole entry, looked up): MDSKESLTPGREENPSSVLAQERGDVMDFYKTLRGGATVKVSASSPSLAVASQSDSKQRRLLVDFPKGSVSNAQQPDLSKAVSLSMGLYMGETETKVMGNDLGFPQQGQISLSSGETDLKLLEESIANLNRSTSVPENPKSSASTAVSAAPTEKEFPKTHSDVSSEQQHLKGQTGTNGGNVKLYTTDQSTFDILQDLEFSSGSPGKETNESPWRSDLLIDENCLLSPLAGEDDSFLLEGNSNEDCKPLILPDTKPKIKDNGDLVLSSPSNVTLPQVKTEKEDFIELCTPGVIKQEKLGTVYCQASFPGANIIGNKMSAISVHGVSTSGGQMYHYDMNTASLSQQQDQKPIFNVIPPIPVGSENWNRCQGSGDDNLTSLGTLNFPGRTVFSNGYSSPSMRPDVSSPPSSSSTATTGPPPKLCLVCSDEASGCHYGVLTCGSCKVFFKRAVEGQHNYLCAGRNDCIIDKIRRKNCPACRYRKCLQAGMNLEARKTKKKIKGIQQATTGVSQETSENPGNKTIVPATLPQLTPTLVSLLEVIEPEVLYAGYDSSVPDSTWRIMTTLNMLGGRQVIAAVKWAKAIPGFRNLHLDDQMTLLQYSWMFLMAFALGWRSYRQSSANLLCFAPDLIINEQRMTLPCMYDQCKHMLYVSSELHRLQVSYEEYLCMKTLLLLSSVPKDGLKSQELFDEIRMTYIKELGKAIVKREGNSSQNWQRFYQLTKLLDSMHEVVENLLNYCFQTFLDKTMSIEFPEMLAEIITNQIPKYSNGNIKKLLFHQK
% is set by controls: 0 for no effect and ±100 for the full control effect.

`CN1C[C@H]2c3ccccc3Oc3ccc(Cl)cc3[C@@H]2C1`: in experiment [1], the Potency is 29.8 µM (active). Further, the Potency entry in experiment [2], in [3], in experiment [4], in experiment [5], in [6] and in experiment [7] was “inactive” throughout. Moreover, the Potency result in experiment [9], in experiment [13], in [15] and in experiment [17] was “inactive” each time. The call in [8], in [10], in experiment [11], in experiment [12], in experiment [14] and in [16] was inactive.

For `CCCCCCCCCCCC(=O)OC[C@@H](O)[C@H]1OC[C@H](OCCO)[C@H]1OCCO`, the Potency result in [1], in experiment [2], in [3], in experiment [4], in experiment [5] and in experiment [6] was “inactive” in each case. Moreover, the Potency entry in experiment [18], in [7], in experiment [9], in experiment [19], in [13] and in experiment [15] was “inactive” each time. In addition, the compound was called inactive in experiment [8], in experiment [10], in experiment [11], in experiment [12], in [14] and in [16].

On to `Cc1ccccc1S(=O)(=O)O`, for which the Potency entry in experiment [1], in experiment [2], in experiment [3], in [4], in experiment [5] and in experiment [6] was “inactive” in each case. For the same compound, the Potency result in experiment [7], in experiment [9], in experiment [19], in experiment [13] and in experiment [15] was “inactive” in each case. Also, the result in experiment [8], in experiment [10], in experiment [11], in [12], in experiment [14] and in [16] was inactive.

`CC(CC=O)c1ccccc1` (centres undefined): the Potency entry in experiment [1], in experiment [2], in experiment [3], in experiment [4], in experiment [5] and in [18] was “inactive” throughout. Besides, the Potency entry in experiment [7], in [9], in experiment [19], in [13] and in experiment [15] was “inactive” throughout. The Potency in [6] is 54.5 µM (active). Besides, the compound was classed as inactive in [8], in experiment [10], in experiment [11], in [12], in experiment [14] and in experiment [16].

In the case of `c1ccc(-c2ccccn2)nc1`, the Potency result in experiment [1], in [2], in experiment [3], in experiment [4], in experiment [5] and in [6] was “inactive” each time. For the same compound, the Potency entry in experiment [18], in experiment [7], in [9], in [19], in experiment [13] and in [15] was “inactive” each time. The Potency entry in [17] is “inactive”. For the same compound, the compound was called inactive in [8], in experiment [10], in experiment [11], in experiment [12], in experiment [14] and in experiment [16].

For `C/C(=C(\CCOP(=O)(O)O)SC(=O)c1ccccc1)N(C=O)Cc1cnc(C)nc1N`, the Potency entry in experiment [1], in [2], in experiment [3], in experiment [4], in [5] and in [6] was “inactive” each time. Also, in experiment [20], the Potency result is “inactive”. Further, the fluorescence, % of fluorescein control in experiment [7] was -0.0371% [at 18.6 µM]. Moreover, the fluorescence, % of triamterene in experiment [8] is -0.0569% [at 18.6 µM]. The fluorescence, % of fluorescent control in [9] is 0.166% [at 18.6 µM]; in [11], -0.0157% [at 18.6 µM]; in experiment [19] it was -0.0062% [at 18.6 µM]; in [14], -0.035% [at 18.6 µM]; in experiment [16], -0.293% [at 18.6 µM]. Further, the fluorescence, % of fluorescein in experiment [10] is -0.205% [at 18.6 µM]. The activity change in [12] is 0.0312% [at 18.6 µM]. Moreover, the fluorescence, % of Rose Bengal in experiment [13] is 0.0762% [at 18.6 µM]. Moreover, the Potency in experiment [17] is 11.5 µM (active).

In the case of `C[C@@H]1C[C@H]2O[C@@]3(O[C@@H]2C(C)(C)O)[C@H](O)[C@@]2(C)[C@@H]4CC[C@H]5C(C)(C)[C@@H](O[C@@H]6OC[C@@H](O)[C@H](O)[C@H]6O)CC[C@@]56C[C@@]46CC[C@]2(C)[C@@H]13`, the Potency result in [1], in [2], in experiment [3], in experiment [4], in experiment [5] and in experiment [18] was “inactive” throughout. Moreover, the Potency result in experiment [7], in experiment [9], in experiment [13], in experiment [15] and in experiment [17] was “inactive” in each case. Further, the Potency in experiment [6] was 5.38 µM (active). Moreover, the compound was classed as inactive in [8], in [10], in experiment [11], in experiment [12] and in experiment [16].

(Values after PubChem BioAssay (Tox21).)
